The list is not random: actives were taken first. Their share in the collection is about 4.6%.
USP10 block = inhibitors of human USP10 deubiquitinase | inhibition, % at 20 µM | Ubiquitin carboxyl-terminal hydrolase 10 (Homo sapiens), Q14694 | purified USP10, Ub-rhodamine fluorescence, 60 min | actives 1.1% (n = 47,000)
USP8 block = inhibitors of human USP8 deubiquitinase; inhibition, % at 20 µM; Ubiquitin carboxyl-terminal hydrolase 8 (Homo sapiens), P40818; actives 4.2% (n = 47,000); purified USP8, Ub-rhodamine cleavage fluorescence, 30 min
USP7 block = inhibitors of human USP7 deubiquitinase. purified USP7, Ub-rhodamine cleavage fluorescence. AID 1645854, 2021. inhibition, % at 20 µM. Ubiquitin carboxyl-terminal hydrolase 7 (Homo sapiens), Q93009. actives 0.3% (n = 47,000)
Target sequence (Q93009 whole entry, looked up): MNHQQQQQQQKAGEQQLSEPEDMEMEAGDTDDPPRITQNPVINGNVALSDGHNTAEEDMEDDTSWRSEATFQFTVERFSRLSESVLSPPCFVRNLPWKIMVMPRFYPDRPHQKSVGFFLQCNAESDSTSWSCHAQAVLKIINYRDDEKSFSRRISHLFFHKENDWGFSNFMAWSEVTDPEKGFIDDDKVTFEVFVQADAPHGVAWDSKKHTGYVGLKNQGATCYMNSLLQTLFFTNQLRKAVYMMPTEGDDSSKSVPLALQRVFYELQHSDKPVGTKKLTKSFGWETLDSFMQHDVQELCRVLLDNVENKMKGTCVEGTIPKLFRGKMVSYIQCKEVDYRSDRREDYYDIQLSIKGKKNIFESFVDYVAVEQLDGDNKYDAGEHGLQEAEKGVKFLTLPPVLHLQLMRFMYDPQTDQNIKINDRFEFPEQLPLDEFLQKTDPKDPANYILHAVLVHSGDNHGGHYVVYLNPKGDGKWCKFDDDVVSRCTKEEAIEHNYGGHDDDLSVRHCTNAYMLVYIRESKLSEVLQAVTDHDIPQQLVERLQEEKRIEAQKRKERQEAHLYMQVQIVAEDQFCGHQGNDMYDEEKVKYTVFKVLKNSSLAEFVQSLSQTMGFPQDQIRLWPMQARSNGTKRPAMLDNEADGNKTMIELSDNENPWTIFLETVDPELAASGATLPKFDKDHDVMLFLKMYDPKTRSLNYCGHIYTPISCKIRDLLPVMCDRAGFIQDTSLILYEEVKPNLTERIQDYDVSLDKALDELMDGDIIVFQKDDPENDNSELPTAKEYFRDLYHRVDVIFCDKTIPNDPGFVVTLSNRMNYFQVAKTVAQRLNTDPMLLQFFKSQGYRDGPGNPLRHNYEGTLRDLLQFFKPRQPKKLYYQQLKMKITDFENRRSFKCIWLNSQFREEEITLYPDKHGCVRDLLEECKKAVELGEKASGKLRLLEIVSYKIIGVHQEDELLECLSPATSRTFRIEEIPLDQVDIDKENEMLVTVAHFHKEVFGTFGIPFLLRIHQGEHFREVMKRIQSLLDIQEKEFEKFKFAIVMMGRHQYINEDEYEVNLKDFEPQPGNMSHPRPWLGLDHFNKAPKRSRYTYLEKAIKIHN
UCHL1 block = inhibitors of human UCHL1 deubiquitinase; inhibition, % at 20 µM; actives 0.2% (n = 47,000); purified UCHL1, Ub-rhodamine cleavage fluorescence; AID 1645859, 2021; Ubiquitin carboxyl-terminal hydrolase isozyme L1 (Homo sapiens), P09936
Hits are given with their value; n = inactive; x = not tested or not shown. Rule as the data show it: active = inhibition above about 30%; inactive = the rest.

SMILES	USP10 block	USP8 block	USP7 block	UCHL1 block
COCCn1cc(CN2CCC(O)(c3ccccc3F)CC2)c2ccccc21	n	32.2	n	n
c1ccc(-c2cc(-c3csc(-c4ccc5c(c4)OCCO5)n3)on2)cc1	n	n	n	n
O=C(c1cnc2[nH][nH]c(=O)c2c1)c1cc(Cl)cc(Cl)c1O	87	94	79	62
Cc1ccc(S(=O)(=O)CC(C)N2CCN(C)CC2)cc1 (configuration not stated)	n	n	n	n
OC(c1ccccn1)c1c[nH]c2ccccc12 (configuration not stated)	n	n	n	n
O=C(CCc1nc2sc3c(c2c(=O)[nH]1)CCCCC3)Nc1ccccc1	n	n	n	n
COc1ccc(C(=O)/C=C2\NCCc3cc4c(cc32)OCCCO4)cc1OC	n	n	n	n
O=c1c(S(=O)(=O)c2cc(F)cc(F)c2)c[nH]c2cc(Cl)ccc12	n	80	n	n
CC(C)n1cc2cc(C(=O)NC3CCN(Cc4ccccc4)CC3)sc2c1	n	51	n	n
CCCOc1ccc(C(=O)Nc2nnc(C3CCCCC3)s2)cc1	n	n	n	n
Cc1cc2c(cc1S(=O)(=O)N1CCC(C(=O)NCc3ccco3)CC1)OCC(=O)N2	n	n	n	n
CCOC(=O)c1cnc(Nc2ccccc2OC)c2ccccc12	n	n	n	n
COc1ccc(S(=O)(=O)Nc2ccc(Cc3ccncc3)cc2)c2ccccc12	n	43	n	n
COc1ccc(S(=O)(=O)NCC(c2ccc3c(c2)CCN3C)N2CCCC2)cc1 (configuration not stated)	n	n	n	n
COc1ccc(NC(=O)CN2C(=O)CC(c3ccccc3)S(=O)(=O)c3ccccc32)cc1 (configuration not stated)	n	n	n	n
O=C(Oc1coc(CSc2ncccn2)cc1=O)c1c(F)cccc1F	n	46	n	n
Cc1ccccc1NC(=O)Cn1c(=O)c2c(ncn2C2CCCC2)n(Cc2ccccc2)c1=O	n	39	n	n
COc1ccc2cc3c(nc2c1)OC(=O)N(CCc1cccc(F)c1)C3	n	35	n	n
CC(C(=O)N1CCC(c2onc3c2CCCC3)CC1)c1ccccc1 (configuration not stated)	n	n	n	n
CC(C)(C)c1ccc(S(=O)(=O)Nc2ccc(Cc3ccncc3)cc2)cc1	n	n	n	n
O=C(CN(Cc1ccccc1)S(=O)(=O)c1ccc(Cl)cc1)NCc1ccco1	n	n	n	n
COc1ccc(CNC(=O)CCc2c(C)c3c(C)nn(-c4ccccc4)c3n(C)c2=O)cc1	n	n	n	n
Cc1noc(-c2ccc(-n3ncc(C(=O)NCc4ccccc4C)c3C)nc2)n1	n	n	n	n
Cc1ccc2c(Nc3ccccc3)c(-c3nc(C)no3)cnc2n1	n	n	n	n
O=C(Cn1c(=O)n(Cc2ccc(F)cc2)c(=O)c2ncccc21)Nc1ccccc1	n	n	n	n
SMILES	USP10 block	USP8 block	USP7 block	UCHL1 block
CCOc1ccc(C(=O)N2CCC(Nc3cccnc3)C2)cc1 (configuration not stated)	n	49	n	n
CC(C)C(=O)N1CCc2nc(C(=O)N3CCOCC3)sc2CC1	n	n	n	n
COc1ccc(OC)c(NC(=O)c2sc(-c3ccccc3)nc2C)c1	n	41.8	n	n
Cn1c(CCc2ccccc2NS(=O)(=O)c2ccccc2)nc2ccccc21	n	n	n	n
Cc1ccc2nc(-c3cccc(-c4nc5ccc(C)cc5[nH]4)n3)[nH]c2c1	n	55.3	n	n
O=C(Nc1ccccc1F)C1CCCN(S(=O)(=O)Cc2ccc(F)cc2)C1 (configuration not stated)	n	n	n	n
COc1ccc(CCC(=O)Nc2cc(F)c3nc(N4CCOCC4)ccc3c2)cc1	n	46.7	n	n
COc1ccc(N2C(=O)[C@@H]3[C@H]4c5ccccc5C=CN4C(C(=O)Nc4ccc5c(c4)OCO5)[C@@H]3C2=O)cc1 (some centres not stated)	n	87	n	n
CCOC(=O)CNC(=O)c1cc2c(=O)n3ccccc3nc2s1	n	n	n	n
O=[N+]([O-])c1ccccc1C(c1c[nH]c2ccccc12)c1c[nH]c2ccccc12	n	82	n	n
CCCC(=O)N1CCC2(CC1)Nc1ccccc1NC2=O	n	87.5	n	n
C[C@@H]1Cc2cc(O)cc(O)c2C(=O)O[C@H](C)CC(=O)OC[C@@H](O)CC(=O)O[C@H](C)Cc2cc(O)cc(O)c2C(=O)O[C@H](C)CC(=O)O1	n	n	n	n
CCCCOc1ccccc1C(=O)Oc1ccc(-n2cnnn2)cc1	n	n	n	n
COc1ccc2c(Cl)c(C(=O)Nc3ccc(S(=O)(=O)N(C)Cc4ccccc4)cc3)sc2c1	42	n	n	n
O=C1C/C(=C\c2ccc3c(c2)OCO3)Cc2ccccc21	n	n	n	n
COc1ccc(CC(=O)NCc2nnc3c(C(F)(F)F)cc(Cl)cn23)cc1	n	n	n	n
COc1ccc(OCC(=O)N2CCC([C@@H]3C[C@H](C(F)F)n4nc(C)cc4N3)CC2)cc1	n	n	n	n
CC(=O)c1[nH]c(C)c(C(=O)NCCc2ccccc2)c1C	n	n	n	n
CC(C)Cc1ccc(-c2cc(-c3ccc(C(F)(F)F)cc3)c(C#N)c(=O)[nH]2)cc1	64	n	35	n
COc1ccc(C(=O)N2CCC(Nc3cccnc3)C2)c(OC)n1 (configuration not stated)	n	62	n	n
COc1ccc(-c2nc(CNS(=O)(=O)c3ccc(OC)c(C)c3)cs2)cc1	n	n	n	n
Cc1nn(-c2ccccc2)c2sc(C(=O)Nc3ccc(Br)c4cccnc34)cc12	n	n	n	n
Cc1nc2ccccn2c1CC(=O)Nc1cccc(C2CCc3nncn3C2)c1 (configuration not stated)	n	35.9	n	n
NS(=O)(=O)c1ccc(CCNC(=O)Cc2cc(-c3ccc(F)cc3F)on2)cc1	n	40	n	n
Cc1cccc(-n2ccnc(SCC(=O)Nc3ccc(Cl)cc3F)c2=O)c1	n	49	n	n
SMILES	USP10 block	USP8 block	USP7 block	UCHL1 block
COc1cccc(/C=C2\C(=O)N(c3cccc(C)c3)C(=O)c3ccccc32)c1	n	66	n	n
Cn1ncc2c(C(=O)Nc3[nH]ncc3Cl)cc(C3CC3)nc21	n	n	n	n
Cn1cncc1-c1nnc([C@H]2CCN(Cc3cccc(C#N)c3)C2)o1	n	n	n	n
COc1ccc2[nH]cc(S(=O)(=O)c3ccc(C)c(F)c3)c(=O)c2c1	n	n	n	n
CC1CCN(S(=O)(=O)c2cn(CC(=O)Nc3ccc4c(c3)OCO4)cn2)CC1	n	n	n	n
O=C(Cn1c(=O)c2c(ncn2C2CCCC2)n(Cc2ccccc2)c1=O)NCC1CCCO1 (configuration not stated)	n	n	n	n
Cc1c(C(=O)Nc2ccc(-n3c(C)nc4ncccc4c3=O)cc2)cccc1[N+](=O)[O-]	n	n	n	n
CSCC[C@H](NC(=O)c1ccc(NC(C)=O)cc1)c1nnc2ccccn12	n	n	n	n
COc1cc(OC)c2cc(C(=O)N[C@@H](Cc3ccccc3)C(=O)O)n(C)c2c1	n	58	n	n
CCCc1nc2ccccc2n1CC(=O)N1CCCc2ccccc21	n	n	n	n
